Assay [1] has as its target T1, Inhibitor of nuclear factor kappa-B kinase subunit epsilon (Homo sapiens) (UniProt Q14164).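 Also: reported values are averaged percent inhibition figures against human IKKε.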
T1 sequence (whole entry): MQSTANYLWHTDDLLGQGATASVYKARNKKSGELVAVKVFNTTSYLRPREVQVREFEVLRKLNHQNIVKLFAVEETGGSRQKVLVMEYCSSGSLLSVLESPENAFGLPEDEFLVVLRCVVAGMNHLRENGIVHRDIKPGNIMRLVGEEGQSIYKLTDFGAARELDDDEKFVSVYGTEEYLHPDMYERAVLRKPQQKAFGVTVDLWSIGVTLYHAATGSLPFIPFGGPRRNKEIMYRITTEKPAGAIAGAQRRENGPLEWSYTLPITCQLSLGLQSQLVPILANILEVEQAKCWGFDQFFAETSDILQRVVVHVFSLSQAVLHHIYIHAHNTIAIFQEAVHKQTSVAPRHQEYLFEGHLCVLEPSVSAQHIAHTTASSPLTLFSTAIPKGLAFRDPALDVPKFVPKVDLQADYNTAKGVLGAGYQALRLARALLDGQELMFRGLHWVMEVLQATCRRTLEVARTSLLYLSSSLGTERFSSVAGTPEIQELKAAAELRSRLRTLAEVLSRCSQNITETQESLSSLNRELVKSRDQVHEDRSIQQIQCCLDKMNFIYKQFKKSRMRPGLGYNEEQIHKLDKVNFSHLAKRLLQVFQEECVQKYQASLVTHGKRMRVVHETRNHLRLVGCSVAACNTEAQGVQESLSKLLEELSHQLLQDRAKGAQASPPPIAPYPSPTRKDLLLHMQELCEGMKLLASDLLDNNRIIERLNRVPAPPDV
Particulars: at 1 µM.

Assay [2] concerns the target T2, Serine/threonine-protein kinase Nek1 (Homo sapiens) (UniProt Q96PY6).
T2 sequence (whole entry): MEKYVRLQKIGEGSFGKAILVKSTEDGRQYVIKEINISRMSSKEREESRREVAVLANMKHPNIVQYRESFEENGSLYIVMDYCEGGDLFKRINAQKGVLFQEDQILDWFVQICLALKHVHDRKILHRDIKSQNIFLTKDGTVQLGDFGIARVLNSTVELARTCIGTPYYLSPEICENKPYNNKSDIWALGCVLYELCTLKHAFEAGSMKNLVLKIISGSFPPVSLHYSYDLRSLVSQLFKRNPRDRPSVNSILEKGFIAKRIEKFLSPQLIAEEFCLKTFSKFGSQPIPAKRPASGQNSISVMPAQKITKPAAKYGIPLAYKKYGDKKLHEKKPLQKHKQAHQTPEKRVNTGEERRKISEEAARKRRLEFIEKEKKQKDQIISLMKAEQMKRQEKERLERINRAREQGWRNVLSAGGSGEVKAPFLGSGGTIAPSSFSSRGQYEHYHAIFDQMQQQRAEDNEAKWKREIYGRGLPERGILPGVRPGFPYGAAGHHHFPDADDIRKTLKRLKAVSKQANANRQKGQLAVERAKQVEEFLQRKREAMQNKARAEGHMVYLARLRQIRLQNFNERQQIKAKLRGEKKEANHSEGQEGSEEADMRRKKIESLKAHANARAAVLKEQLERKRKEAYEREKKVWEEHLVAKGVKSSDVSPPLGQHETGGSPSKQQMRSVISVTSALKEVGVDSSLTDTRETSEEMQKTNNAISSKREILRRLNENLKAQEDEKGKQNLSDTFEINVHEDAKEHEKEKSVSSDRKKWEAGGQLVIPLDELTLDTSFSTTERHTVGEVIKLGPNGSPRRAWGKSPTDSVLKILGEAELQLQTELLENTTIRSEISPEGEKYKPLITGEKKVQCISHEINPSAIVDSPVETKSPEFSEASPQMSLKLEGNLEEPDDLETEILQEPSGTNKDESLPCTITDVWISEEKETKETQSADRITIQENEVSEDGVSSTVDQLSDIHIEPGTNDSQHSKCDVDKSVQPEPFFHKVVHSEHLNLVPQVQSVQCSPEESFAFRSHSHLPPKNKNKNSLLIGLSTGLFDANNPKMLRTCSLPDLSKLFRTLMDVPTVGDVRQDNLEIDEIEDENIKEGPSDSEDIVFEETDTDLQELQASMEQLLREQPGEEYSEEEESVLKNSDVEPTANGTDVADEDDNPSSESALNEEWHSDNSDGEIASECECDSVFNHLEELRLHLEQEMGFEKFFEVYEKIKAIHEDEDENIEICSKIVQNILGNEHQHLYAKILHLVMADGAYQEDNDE
Particulars: at 0.1 µM.

The target of assay [3] is T2, Serine/threonine-protein kinase Nek1 (Homo sapiens). Particulars: at 1 µM.
In assay [4] the target is T3, Serine/threonine-protein kinase Nek2 (Homo sapiens) (UniProt P51955).
T3 sequence (whole entry): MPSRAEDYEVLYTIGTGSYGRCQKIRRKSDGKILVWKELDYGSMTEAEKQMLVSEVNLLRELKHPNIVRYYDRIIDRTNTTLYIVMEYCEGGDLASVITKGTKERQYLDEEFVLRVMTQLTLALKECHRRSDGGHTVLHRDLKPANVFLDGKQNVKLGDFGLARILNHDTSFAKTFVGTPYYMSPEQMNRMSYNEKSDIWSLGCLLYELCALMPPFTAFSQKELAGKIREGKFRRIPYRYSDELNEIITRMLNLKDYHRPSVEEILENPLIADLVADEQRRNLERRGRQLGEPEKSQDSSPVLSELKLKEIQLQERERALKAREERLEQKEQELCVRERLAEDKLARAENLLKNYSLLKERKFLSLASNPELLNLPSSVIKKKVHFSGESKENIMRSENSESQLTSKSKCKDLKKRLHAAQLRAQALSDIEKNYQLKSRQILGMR
Particulars: at 0.1 µM.

The target in assay [5] is T3, Serine/threonine-protein kinase Nek2 (Homo sapiens). The following applies: at 1 µM.
In assay [6] the target is Serine/threonine-protein kinase Nek6 (Homo sapiens) (UniProt Q9HC98). The following applies: at 0.1 µM.
Chain of Serine/threonine-protein kinase Nek6 (Homo sapiens) (Q9HC98 whole entry): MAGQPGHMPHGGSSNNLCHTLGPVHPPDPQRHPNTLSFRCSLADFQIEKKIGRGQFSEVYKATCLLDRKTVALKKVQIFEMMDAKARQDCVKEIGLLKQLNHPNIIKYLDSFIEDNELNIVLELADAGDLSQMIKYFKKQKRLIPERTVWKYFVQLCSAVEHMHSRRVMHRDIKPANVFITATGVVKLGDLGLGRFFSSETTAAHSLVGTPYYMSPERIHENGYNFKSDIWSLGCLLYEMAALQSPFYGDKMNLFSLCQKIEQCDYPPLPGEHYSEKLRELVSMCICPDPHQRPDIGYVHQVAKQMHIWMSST
Assay [7] shares this target. Particulars: at 1 µM.
Assay [8] concerns the target Serine/threonine-protein kinase Nek7 (Homo sapiens) (UniProt Q8TDX7). The following applies: at 0.1 µM.
For assay [9] the target is unchanged. Particulars: at 1 µM.
Assay [10] deals with T4, Serine/threonine-protein kinase Nek9 (Homo sapiens) (UniProt Q8TD19).
T4 sequence (whole entry): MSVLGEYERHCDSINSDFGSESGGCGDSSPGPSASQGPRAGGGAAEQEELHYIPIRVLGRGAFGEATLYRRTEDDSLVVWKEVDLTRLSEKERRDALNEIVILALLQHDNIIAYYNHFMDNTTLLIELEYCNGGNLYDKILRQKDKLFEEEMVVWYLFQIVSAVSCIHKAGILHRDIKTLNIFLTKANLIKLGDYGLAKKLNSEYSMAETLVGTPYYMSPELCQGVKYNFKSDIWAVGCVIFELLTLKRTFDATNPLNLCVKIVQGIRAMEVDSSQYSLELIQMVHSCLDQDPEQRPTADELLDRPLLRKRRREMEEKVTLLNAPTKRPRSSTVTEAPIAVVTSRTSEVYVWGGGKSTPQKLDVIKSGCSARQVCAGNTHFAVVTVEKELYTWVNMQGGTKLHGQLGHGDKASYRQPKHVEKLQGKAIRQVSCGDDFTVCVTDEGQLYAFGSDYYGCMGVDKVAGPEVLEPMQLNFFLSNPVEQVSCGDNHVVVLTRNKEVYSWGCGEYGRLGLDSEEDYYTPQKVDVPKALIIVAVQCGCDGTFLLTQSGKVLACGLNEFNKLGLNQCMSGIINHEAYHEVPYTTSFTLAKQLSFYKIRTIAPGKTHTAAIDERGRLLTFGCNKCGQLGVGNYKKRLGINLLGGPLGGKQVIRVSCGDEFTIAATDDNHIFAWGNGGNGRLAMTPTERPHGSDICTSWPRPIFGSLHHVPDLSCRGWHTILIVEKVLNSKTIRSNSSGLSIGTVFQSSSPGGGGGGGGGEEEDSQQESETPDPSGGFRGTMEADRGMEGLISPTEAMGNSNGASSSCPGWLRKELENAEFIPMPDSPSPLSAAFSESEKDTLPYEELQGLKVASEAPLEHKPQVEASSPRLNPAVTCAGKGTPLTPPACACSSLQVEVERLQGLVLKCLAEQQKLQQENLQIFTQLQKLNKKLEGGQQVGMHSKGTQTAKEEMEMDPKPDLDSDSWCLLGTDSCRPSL
The following applies: at 0.1 µM.

Assay [11] addresses T4, Serine/threonine-protein kinase Nek9 (Homo sapiens). The following applies: at 1 µM.
Assay [12] deals with Serine/threonine-protein kinase PLK1 (Homo sapiens) (UniProt P53350). The following applies: at 0.1 µM.
Chain of Serine/threonine-protein kinase PLK1 (Homo sapiens) (P53350 whole entry): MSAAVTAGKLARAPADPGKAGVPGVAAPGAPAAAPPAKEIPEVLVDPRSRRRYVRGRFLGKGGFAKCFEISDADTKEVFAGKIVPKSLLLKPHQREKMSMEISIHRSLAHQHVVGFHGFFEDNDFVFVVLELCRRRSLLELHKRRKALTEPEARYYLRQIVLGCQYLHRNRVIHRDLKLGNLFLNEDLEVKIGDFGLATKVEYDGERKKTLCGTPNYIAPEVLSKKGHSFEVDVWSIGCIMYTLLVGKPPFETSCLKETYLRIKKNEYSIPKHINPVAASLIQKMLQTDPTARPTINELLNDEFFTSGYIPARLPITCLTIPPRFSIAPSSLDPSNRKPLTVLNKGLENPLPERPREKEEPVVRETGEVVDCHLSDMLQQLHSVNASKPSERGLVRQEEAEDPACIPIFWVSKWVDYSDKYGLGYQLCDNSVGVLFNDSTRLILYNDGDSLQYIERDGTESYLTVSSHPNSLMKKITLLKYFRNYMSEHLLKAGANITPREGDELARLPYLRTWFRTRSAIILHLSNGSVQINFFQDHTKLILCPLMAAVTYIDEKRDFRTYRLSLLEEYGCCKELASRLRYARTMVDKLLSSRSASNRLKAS
For assay [13] the target is unchanged. The following applies: at 1 µM.
Assay [14] concerns the target T5, Dual specificity protein kinase TTK (Homo sapiens) (UniProt P33981).
T5 sequence (whole entry): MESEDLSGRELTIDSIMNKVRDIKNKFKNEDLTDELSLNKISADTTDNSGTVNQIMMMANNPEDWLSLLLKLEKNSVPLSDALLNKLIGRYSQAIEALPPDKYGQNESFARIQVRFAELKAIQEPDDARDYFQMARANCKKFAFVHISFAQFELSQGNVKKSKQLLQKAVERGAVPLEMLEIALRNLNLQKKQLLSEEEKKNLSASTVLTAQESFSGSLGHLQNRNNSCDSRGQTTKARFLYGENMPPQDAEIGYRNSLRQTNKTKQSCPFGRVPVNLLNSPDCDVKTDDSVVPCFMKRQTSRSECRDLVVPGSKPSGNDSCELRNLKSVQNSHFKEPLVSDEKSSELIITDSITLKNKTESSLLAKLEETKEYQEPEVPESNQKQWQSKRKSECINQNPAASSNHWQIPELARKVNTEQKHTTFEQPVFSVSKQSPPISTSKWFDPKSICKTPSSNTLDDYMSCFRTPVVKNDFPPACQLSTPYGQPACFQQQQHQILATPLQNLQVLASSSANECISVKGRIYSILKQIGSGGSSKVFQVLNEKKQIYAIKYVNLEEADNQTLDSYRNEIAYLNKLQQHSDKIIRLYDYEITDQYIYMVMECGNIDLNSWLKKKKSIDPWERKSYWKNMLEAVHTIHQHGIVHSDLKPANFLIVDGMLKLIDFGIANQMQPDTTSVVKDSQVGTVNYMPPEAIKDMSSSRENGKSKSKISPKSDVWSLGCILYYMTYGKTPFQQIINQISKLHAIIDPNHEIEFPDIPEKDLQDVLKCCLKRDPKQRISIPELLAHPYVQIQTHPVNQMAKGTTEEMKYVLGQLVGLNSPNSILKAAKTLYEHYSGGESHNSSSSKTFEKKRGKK
Particulars: at 0.1 µM.

Assay [15] concerns T6, Receptor-type tyrosine-protein kinase FLT3 (Homo sapiens), P36888 [D835Y].
T6 sequence (whole entry): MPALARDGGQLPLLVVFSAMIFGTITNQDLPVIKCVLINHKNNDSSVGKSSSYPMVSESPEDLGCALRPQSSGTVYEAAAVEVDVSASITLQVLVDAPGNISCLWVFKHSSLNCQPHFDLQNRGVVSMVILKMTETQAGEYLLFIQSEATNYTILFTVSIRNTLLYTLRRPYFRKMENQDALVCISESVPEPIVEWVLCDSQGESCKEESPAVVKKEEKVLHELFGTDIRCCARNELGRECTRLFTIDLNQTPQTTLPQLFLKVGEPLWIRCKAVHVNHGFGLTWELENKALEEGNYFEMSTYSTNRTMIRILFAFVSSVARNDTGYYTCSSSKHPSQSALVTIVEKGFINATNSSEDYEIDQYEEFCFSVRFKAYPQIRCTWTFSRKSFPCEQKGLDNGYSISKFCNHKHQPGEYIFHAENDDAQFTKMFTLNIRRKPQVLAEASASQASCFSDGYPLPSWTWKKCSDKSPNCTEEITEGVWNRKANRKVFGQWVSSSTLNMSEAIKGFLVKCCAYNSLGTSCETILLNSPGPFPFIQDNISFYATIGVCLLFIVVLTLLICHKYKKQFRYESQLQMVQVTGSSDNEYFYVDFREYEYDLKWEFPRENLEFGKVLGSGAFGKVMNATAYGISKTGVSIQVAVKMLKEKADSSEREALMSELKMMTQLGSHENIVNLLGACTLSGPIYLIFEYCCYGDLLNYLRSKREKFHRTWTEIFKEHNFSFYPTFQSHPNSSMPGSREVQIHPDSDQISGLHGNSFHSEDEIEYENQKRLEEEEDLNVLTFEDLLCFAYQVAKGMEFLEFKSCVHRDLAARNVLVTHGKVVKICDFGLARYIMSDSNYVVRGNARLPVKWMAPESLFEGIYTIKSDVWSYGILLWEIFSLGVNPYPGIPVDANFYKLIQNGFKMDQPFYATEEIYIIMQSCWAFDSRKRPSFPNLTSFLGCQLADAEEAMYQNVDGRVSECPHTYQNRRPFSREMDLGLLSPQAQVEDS
Particulars: at 1 µM.

Assay [16] concerns the target Vascular endothelial growth factor receptor 3 (Homo sapiens) (UniProt P35916). Particulars: at 0.1 µM.
Assay [17] shares this target. Particulars: at 1 µM.
For assay [18], the target named is Macrophage colony-stimulating factor 1 receptor (Homo sapiens) (UniProt P07333). Particulars: at 0.1 µM.
Chain of Macrophage colony-stimulating factor 1 receptor (Homo sapiens) (P07333 whole entry): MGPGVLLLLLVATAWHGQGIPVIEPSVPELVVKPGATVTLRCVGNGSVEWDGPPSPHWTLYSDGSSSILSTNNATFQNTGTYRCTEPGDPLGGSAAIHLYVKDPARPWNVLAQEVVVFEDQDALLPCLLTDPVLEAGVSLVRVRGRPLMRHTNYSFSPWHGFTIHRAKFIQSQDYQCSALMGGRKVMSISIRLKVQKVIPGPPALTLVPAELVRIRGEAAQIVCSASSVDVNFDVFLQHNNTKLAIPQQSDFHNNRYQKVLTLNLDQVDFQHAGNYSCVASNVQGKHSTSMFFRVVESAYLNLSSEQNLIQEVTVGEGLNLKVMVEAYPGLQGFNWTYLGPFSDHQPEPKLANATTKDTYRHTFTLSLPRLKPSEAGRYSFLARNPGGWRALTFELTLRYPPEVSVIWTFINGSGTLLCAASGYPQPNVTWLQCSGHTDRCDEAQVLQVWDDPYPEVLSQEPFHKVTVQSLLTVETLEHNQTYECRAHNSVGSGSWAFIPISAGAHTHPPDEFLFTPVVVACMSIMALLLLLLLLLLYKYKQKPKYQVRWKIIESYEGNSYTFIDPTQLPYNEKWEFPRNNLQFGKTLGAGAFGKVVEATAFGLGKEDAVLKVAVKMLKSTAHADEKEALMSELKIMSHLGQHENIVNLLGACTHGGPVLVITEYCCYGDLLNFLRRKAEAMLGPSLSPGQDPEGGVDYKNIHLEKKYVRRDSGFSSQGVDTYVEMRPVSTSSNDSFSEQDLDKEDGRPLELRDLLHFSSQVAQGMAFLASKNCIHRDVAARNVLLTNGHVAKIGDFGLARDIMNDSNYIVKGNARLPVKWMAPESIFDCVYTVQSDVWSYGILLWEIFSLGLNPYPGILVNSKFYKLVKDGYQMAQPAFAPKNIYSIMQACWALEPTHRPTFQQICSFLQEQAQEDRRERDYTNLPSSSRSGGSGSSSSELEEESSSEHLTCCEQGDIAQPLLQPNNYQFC
The target is the same in assay [19]. Particulars: at 1 µM.
The target in assay [20] is Tyrosine-protein kinase Fyn (Homo sapiens) (UniProt P06241). Particulars: at 0.1 µM.
Chain of Tyrosine-protein kinase Fyn (Homo sapiens) (P06241 2-537 limits assumed): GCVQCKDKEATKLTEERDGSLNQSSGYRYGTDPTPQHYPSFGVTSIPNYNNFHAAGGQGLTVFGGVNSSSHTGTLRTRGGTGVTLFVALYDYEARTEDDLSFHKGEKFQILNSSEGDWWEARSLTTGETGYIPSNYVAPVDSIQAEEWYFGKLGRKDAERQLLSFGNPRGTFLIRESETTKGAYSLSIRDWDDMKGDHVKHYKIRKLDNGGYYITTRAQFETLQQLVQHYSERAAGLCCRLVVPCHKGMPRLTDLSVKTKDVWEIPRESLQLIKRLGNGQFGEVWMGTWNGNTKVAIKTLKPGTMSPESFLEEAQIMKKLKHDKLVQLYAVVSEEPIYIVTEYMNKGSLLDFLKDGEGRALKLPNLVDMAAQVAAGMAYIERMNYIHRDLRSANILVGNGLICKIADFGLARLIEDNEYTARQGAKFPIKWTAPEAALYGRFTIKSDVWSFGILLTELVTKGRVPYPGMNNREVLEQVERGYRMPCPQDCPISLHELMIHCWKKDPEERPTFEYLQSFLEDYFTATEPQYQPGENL

The term inhibition denotes the relative decrease from the control value, in per cent.

Chain of Vascular endothelial growth factor receptor 3 (Homo sapiens) (P35916 whole entry): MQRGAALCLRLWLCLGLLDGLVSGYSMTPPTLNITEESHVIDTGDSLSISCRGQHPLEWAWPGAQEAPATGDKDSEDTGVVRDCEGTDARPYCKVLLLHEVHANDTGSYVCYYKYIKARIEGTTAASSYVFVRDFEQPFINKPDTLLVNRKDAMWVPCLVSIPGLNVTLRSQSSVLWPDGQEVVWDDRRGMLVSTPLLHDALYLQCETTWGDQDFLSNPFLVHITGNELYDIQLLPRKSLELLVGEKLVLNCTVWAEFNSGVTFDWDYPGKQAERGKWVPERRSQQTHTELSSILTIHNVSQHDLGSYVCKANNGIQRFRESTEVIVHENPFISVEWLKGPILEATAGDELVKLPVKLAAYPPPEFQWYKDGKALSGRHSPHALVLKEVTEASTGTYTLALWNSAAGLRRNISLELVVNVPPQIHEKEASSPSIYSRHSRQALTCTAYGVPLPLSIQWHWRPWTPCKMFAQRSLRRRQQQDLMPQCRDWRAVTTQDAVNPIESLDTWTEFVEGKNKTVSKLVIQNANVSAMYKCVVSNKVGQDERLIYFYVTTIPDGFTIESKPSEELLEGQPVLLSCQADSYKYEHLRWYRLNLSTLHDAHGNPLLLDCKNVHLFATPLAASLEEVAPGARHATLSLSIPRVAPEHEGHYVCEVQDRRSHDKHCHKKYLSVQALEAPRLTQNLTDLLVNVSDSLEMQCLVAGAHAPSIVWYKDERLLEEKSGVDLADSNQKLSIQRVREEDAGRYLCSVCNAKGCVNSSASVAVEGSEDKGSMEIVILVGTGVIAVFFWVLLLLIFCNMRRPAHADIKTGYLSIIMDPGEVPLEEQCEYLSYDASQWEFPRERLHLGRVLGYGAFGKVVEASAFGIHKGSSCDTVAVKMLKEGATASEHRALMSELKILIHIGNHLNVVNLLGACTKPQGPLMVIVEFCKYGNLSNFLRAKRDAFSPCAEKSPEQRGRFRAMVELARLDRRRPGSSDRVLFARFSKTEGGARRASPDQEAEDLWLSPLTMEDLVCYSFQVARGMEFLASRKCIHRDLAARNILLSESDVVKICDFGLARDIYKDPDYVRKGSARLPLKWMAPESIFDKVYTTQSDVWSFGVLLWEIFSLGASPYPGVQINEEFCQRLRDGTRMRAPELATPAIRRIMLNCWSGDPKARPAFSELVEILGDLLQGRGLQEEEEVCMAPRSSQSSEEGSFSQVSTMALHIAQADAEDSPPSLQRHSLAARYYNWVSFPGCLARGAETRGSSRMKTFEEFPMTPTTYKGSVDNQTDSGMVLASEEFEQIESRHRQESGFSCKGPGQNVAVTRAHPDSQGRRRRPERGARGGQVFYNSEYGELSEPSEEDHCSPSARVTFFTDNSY
Chain of Serine/threonine-protein kinase Nek7 (Homo sapiens) (Q8TDX7 whole entry, looked up): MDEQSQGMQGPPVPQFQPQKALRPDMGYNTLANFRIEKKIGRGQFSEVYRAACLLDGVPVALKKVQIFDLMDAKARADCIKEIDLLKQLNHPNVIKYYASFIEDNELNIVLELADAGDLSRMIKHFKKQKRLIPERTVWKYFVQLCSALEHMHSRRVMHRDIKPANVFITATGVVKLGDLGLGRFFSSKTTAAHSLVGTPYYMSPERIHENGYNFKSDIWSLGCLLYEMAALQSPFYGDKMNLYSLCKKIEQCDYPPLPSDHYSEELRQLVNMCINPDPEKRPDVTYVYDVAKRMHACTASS

Turning to `CCn1c(-c2nonc2N)nc2ccc(F)cc21`, the inhibition stood at 11% in [1]; 3.29% in [2]; 4.51% in [3]; 6.07% in assay [4]; 7.52% in [5]; 5.03% in assay [6]. The inhibition in assay [7] came to 5.4%; in assay [8], 5.72%; in [9], 3.91%; in [10], 5.14%; in assay [11] it was 6.41%; in assay [12] it was 6.39%. Besides, the inhibition in assay [13] was determined as 4.59%; in assay [14], 12.1%; in assay [15], 1.01%; in assay [16], 6.14%; in [17], 6.77%; in assay [18], 1.29%. For the same compound, the results for the inhibition in assay [19] and in assay [20] were 0.35% and 2.04%, respectively.

For the compound `OCc1ccc(-c2nc(-c3ccccn3)c(-c3ccc4c(c3)OCO4)[nH]2)cc1`, the inhibition in assay [1] amounted to 5.41%; in assay [2], 2.17%; in [3], 2.95%; in assay [4], 5.76%; in assay [5], 4.54%; in [6], 2.18%. Also, the inhibition in assay [7] turned out to be 0.25%; in [8] it was 3.26%; in assay [9], 2.28%; in assay [10], 5.12%; in assay [11], 2.88%; in [12], 3.56%. Further, the inhibition in [13] was 4.3%; in [14], 7.41%; in [15], -0.9%; in [16] it was 1.47%; in assay [17], -0.57%; in assay [18] it was 3.57%. Besides, the inhibition in [19] came out at 4.35%; in assay [20], 2.25%.

The record behind these values is ChEMBL document CHEMBL1961873, “Compounds: GSK PKIS; Assays: Nanosyn kinase panel” (2012).
